Assay outcomes (PubChem)
Rows were chosen to be rich in hits. Some 7.4% of all compounds tested hit in one or more screens of this group.
SNCA expr inh: Primary qHTS assay for inhibitors of alpha-synuclein gene (SNCA) expression; hit rate 0.17% among 140,000; HEK-293 SNCA-luciferase knock-in, luminescence, 24 h; Potency, µM (top dose mostly 57.2 µM), for inactives: at the highest dose activity change, negative = inhibition, hits mostly inhibitors;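 also: plate controls were DMSO cells for no effect and cell-free wells for full effect; nearly all actives have a fitted effect of over 45% in size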
NIH3T3 tox: Cytotoxic Profiling in NIH 3T3 Cell Line of Diverse Libraries Using Quantitative High-Throughput Screening | hit rate 4.3% among 94,000 | NIH 3T3 viability, CellTiter-Glo ATP luminescence, 48-72 h | Potency, µM (doses to about 96.7 µM), without a hit: at the highest dose activity change, negative = cytotoxicity, actives largely listed as inhibitors | AID 1345082, 2018; also: nearly all actives have a fitted effect of over 55% in size
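Cytotoxicity is measured as loss of cellular ATP: NIH 3T3 cells (400/well) are exposed to compound for 48 or 72 hr at 37 °C, then CellTiter-Glo luminescence is imaged after 10 min at room temperature.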
NPR1 antag: Natriuretic polypeptide receptor (hNpr1) antagonism - Primary qHTS; hit rate 1.6% among 76,000; HEK293 hNpr1 GloSensor cGMP, ANP-stimulated luminescence; Potency, µM (doses to about 46.3 µM), for inactives: top-dose activity change, negative = inhibition, hits mostly inhibitors; Atrial natriuretic peptide receptor 1 (Homo sapiens), P16066; calls by dose curve; also: nearly all actives have a fitted effect of over 60% in size
Target sequence (P16066 whole entry, looked up): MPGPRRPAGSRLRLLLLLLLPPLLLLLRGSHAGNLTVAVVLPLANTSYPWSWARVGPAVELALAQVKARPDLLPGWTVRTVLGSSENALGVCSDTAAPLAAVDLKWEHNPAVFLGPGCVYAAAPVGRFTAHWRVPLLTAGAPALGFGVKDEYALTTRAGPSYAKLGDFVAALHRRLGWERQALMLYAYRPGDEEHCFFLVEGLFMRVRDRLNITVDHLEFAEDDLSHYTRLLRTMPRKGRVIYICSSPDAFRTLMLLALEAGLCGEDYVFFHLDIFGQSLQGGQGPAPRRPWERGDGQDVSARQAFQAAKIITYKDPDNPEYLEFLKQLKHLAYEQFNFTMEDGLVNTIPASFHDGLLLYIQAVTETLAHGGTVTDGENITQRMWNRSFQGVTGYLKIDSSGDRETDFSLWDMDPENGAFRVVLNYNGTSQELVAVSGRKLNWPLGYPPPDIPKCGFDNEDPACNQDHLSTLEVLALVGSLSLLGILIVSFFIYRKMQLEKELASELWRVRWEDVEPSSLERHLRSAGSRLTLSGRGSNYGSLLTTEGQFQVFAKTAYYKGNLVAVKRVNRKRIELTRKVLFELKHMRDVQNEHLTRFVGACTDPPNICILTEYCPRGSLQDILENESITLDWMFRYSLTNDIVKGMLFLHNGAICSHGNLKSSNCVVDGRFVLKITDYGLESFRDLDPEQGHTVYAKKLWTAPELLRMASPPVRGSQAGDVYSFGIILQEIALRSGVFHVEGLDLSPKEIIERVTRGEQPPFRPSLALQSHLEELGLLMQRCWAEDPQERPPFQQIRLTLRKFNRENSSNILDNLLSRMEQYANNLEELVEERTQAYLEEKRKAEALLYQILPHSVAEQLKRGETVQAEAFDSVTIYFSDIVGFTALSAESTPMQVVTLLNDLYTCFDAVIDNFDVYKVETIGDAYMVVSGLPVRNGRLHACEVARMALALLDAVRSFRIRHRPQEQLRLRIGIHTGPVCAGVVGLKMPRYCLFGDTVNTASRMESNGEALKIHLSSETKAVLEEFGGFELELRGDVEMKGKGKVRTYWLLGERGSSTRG
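HEK293 cells stably expressing human Npr1 and cGMP GloSensor pGS-40F, loaded 2 h with 2% GloSensor reagent, given compound 30 min at room temperature. Luminescence read before and 20 min after 0.1 nM hNppA.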
HEK cytotox: Cytotoxic Profiling in HEK 293 Cell Line of Diverse Libraries Using Quantitative High-Throughput Screening. HEK 293 viability, ATP luminescence (CellTiter-Glo), 48-72 h. Potency, µM (series often up to 115 µM), inactives show top-dose activity change, negative = cytotoxicity, hits mostly inhibitors. hit rate 6.6% among 94,000. AID 1345083, 2018; also: nearly all actives have a fitted effect of over 60% in size
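Cells seeded first (HEK 293, 250 cells/well), then compound added by pintool. Incubation ran 48 or 72 hr at 37 degree Celsius. CellTiter-Glo was added and luminescence imaged after 10 min at room temperature.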
HEK293 viab: GF-AFC viability counterscreen for inhibitors of alpha-synuclein gene (SNCA) expression | HEK-293-SNCA-luc viability, GF-AFC fluorescence, 24 h | AID 1671193, 2021 | Potency, µM (series often up to 57.1 µM), for the others: at the highest dose activity change, negative = cytotoxicity, actives largely listed as cytotoxic | hit rate 0.12% among 150,000;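 also: 0% = DMSO-treated cells and -100% = medium-only wells without cells; nearly all actives have a fitted effect of over 30% in size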
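Cytotoxicity counterscreen: after 24 h compound treatment of genome-edited SNCA-luciferase HEK-293 cells, live-cell protease substrate GF-AFC read by fluorescence after 30 min; activity scaled between DMSO (0%) and medium-only (-100%), curves Hill-fitted.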
FLuc inh: Firefly luciferase inhibition profiling of diverse chemical library using quantitative high-throughput screening | Potency, µM (doses to about 115 µM), usual class: inhibitors | Luciferin 4-monooxygenase (Photinus pyralis), P08659 | purified P. pyralis luciferase, luminescence, biochemical | hit rate 2.5% among 76,000; also: nearly all actives have a fitted effect of over 65% in size
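FLuc 10nM, D-luciferin 10uM, ATP 10uM, Mg acetate 10mM, Tris acetate pH 7.5, Tween/BSA; cpd qHTS; enzyme added last; CCD luminescence.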
Active calls of the source: *; i = inactive; ? = inconclusive; nt = no result given; ! = not active in a repeat; [ ] = remark or other dose. Unless noted, calls follow the shape of the dose curve; as a rule, active = well fitted curve in the direction sought with a large enough effect; inconclusive = small, poorly fitted or top-dose-only effect, or another doubt; inactive = no such curve, though single readings can be large; an effect the other way counts as inactive or inconclusive. Unless noted, % is scaled to controls: 0 for no effect and ±100 for the full control effect; potency is read from the fitted curve at half-maximal effect.

SMILES	SNCA expr inh	NIH3T3 tox	NPR1 antag	HEK cytotox	HEK293 viab	FLuc inh
CSc1ccc(-c2cccc(CN3CCC(N[S+](=O)([O-])c4ccc(C)cc4)CC3)c2)cc1	nt	14µM*	nt	20µM*	nt	nt
Cc1cc(-c2cc3c(nc2-c2ccccc2)nc(C(=O)NCCN(C)C)n3C)ccn1	9%[87.6 µM]	?	5%[70.6 µM]	-24%[172 µM]	-10%[87.6 µM]	i
CC(C)c1noc(-c2cn(C3CCCN(C(=O)c4ccc(Cl)cc4)C3)nn2)n1 (stereo not given)	8%	?	?	?	-2%	i
CCCN1CCN(c2ccc(C(=O)NC3(C(=O)NCC#N)CCCCC3)cc2)CC1	nt	nt	nt	nt	5%	nt
CC[C@H]1CN(C(=O)C(C)(C)C)CC[C@H]1CC(=O)N(C)CC#N	-7%[87.6 µM]	i	0%[70.6 µM]	2%[172 µM]	2%[87.6 µM]	i
C=CCn1cc2c3c(cccc31)[C@H](CC(C)C)N[C@H](C(=O)N1CCOCC1)C2	14%[87.6 µM]	?	-4%[70.6 µM]	100µM*	-2%[87.6 µM]	?
CC1=NS(=O)(=O)N(C)C=C1C(=O)OCc1nc(-c2cnccn2)no1	32%	1%	2%	2%	0%	i
Cc1noc(C)c1-c1cc(-c2ccc(N3CCOCC3)nc2)cn2cncc12	7%[87.6 µM]	?	-17%[70.6 µM]	?	-8%[87.6 µM]	?
COc1cccc(-c2nc(N3CCOCC3)cc3c2CN(C)C3=O)c1OC	0%[87.6 µM]	?	5%[70.6 µM]	?	?	i
CC(=O)NC1CCN(c2nccc(Nc3ccc(C)cc3)n2)CC1	2%[87.6 µM]	?	nt	?	4%[87.6 µM]	nt
CC1Oc2ccc(NC(=O)Cc3ccc(F)cc3)cc2CN(Cc2ccccc2F)C1=O (stereo not given)	0%	?	-19%	?	-3%	?
COc1ccccc1-c1cccc(CN2CCC(NC(=O)c3ccc(F)cc3)CC2)c1	-21%	?	nt	40µM*	-6%	nt
COc1cccc(CN2CCc3c(cc(C(=O)Nc4ccccc4OC)n3C)C2)c1	203%	?	-3%	40µM*	-12%	16µM*
CCC(C)Cc1nccc(C2(c3ccccc3Cl)CCNCC2)n1 (stereo not given)	-1%	28µM*	-4%	25µM*	?	i
O=C1NC2(CN(Cc3ccccc3C(F)(F)F)C2)Oc2ccccc21	6%	?	-1%	40µM*	5%	i
CC(C)(C)c1ccc(C(=O)Nc2nc3c(s2)C[C@@H]2[C@](C)(CO)[C@H](O)CC[C@@]2(C)[C@@H]3CC(=O)N2CCOCC2)cc1	0%	35µM*	-3%	?	-5%	i
Cc1cc(C)cc(C(=O)N2CCCN(c3cc(-c4ccc(Cl)cc4)[nH]n3)CC2)c1	-21%	?	-27%	45µM*	3%	i
CCNC(=O)N1CCC[C@@H](O)[C@H](NC(=O)c2ccc(OCCN3CCCC3)cc2)C1	-11%[87.6 µM]	-26%[174 µM]	2%[70.6 µM]	-3%[172 µM]	7%[87.6 µM]	i
COc1ccc2cc(C3CN(CCC(=O)NC(C)(C)C)CCO3)ccc2c1 (stereo not given)	120%	?	?	45µM*	2%	?
Cc1ccc(-c2cc(C(=O)N3CCC(c4nc(C5CCOCC5)no4)C3)c3ccccc3n2)cc1C (stereo not given)	10µM*	?	?	11µM*	?	0.32µM*
Cc1cc(C)cc(-c2ccc(CN3C4CCC3CN(C(=O)c3ccncc3)C4)cc2)c1	-10%	?	nt	45µM*	-5%	nt
CC1(C)[C@H](Cc2cc(COc3ccccc3)on2)C[C@@H]1NC(=O)C1CCCC1	-28%[87.6 µM]	?	?	?	-30%[87.6 µM]	i
COc1cc(CNc2nc(-c3c(C)noc3C)cc3cc(C)oc23)cc(OC)c1	-29%[87.6 µM]	25µM*	?	?	?	i
Cc1cccc(OCC(=O)N2CCC(c3n[nH]c(=O)n3Cc3ccc(F)cc3)CC2)c1	-14%	20µM*	0%	-11%	0%	i
O=C1Nc2ccccc2CC12CCCCN2Cc1ccc(F)cc1 (stereo not given)	10%[87.6 µM]	?	-2%[70.6 µM]	79µM*	-5%[87.6 µM]	i
SMILES	SNCA expr inh	NIH3T3 tox	NPR1 antag	HEK cytotox	HEK293 viab	FLuc inh
COc1cccc(-c2cc(C3CCN(C(=O)Nc4ccc5c(c4)OCCO5)CC3)[nH]n2)c1	89%	40µM*	?	?	-10%	25µM*
CC(C)C[C@@H]1N[C@H](C(=O)N2CCOCC2)Cc2c[nH]c3cccc1c23	?	0%[174 µM]	4%[70.6 µM]	-5%[172 µM]	0%[87.6 µM]	i
Cc1ccc(CN2CCC3(CC2)CN(c2ncccn2)CC3CO)cc1C (stereo not given)	5%	0%	3%	-15%	5%	i
O=C([C@@H]1CCCN1c1nccc(Nc2ccccc2Cl)n1)N1CCCC1	20%	?	nt	?	1%[12.5 µM]	nt
CC(C)NS(=O)(=O)c1ccc2c(c1)nc(-c1ccc(-c3ccn[nH]3)o1)n2C(C)C	2%	?	-17%	?	-13%	i
CC(=O)Nc1ccc(CN2CCC3(CC2)CC(c2cccc(C(F)(F)F)c2)=NO3)cc1	?	35µM*	-7%	40µM*	-3%	i
O=C(NCC1CC1)C1CCCN1C(=O)c1cccc(-c2cccnc2)c1 (stereo not given)	nt	-22%	nt	-16%	nt	nt
CN1Cc2c(cc(N3CCOCC3)nc2-c2cccc(N[S+](C)(=O)[O-])c2)C1=O	107%[87.6 µM]	14µM*	7%[70.6 µM]	?	9%[87.6 µM]	i
CCCc1noc(-c2cccn3c(CNC(=O)Cc4c[nH]c5ccccc45)nnc23)n1	37%	-6%	13%	-33%	-10%	i
O=C(c1ccncc1)N1CCN(Cc2ccccc2-c2cccnc2)CC1	9%	-40%	nt	-18%	28%[12.5 µM]	nt
COc1ccc(C(=O)N[C@@H]2CN(c3ncccn3)C[C@H]2CN(C)C)c(OC)c1	-2%	-20%	-1%	1%	-10%	i
CC(=O)Nc1cccc(OCc2nnc(C(=O)N3CCC[C@@H]3c3ccc(Br)cc3)n2Cc2ccccc2)c1	-19%	22µM*	-30%	32µM*	-12%	i
CC(C)c1noc(CC2CCN(C(=O)c3ccc4c(c3)OCO4)CC2)n1	-12%	?	-13%	?	-8%	i
Cc1nn(-c2ccc(C(C)(C)C)cc2)c(C)c1[C@@H]1C=C[C@@H](NC(=O)NCc2ccccc2)C1	36%[87.6 µM]	?	18µM*	28µM*	?	?
